# Measurements reported in PubChem BioAssay AID720697 (Broad Institute, 2013).
# Entries with a potency or affinity are not part of this list. Results filed as inconclusive are left out. Values without a mark were called inactive.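 The calls were made as follows: active = signal loss with fitted half-maximal concentration at or below twice the top valid tested dose in every test run; inconclusive = runs disagree, flat 30 to 70% signal loss, or poor fit; inactive = all runs flat, opposite direction, or potency beyond limit.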
# Experiment: general mammalian cell viability loss – inhibitor set, cherry-pick, set 2, cytotoxicity control for miR-122 modulator project, dose response (AID 720697);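 also: 0% = median of neutral control wells and -100% = MG132 positive control wells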
# Settings: HEK293T viability, CellTiter-Glo luminescence, 48 h; series mostly up to 26 µM; activity change, negative = cytotoxicity: at the top concentration
row,Compound,"activity change, negative = cytotoxicity"
1,CC(C)NC(=O)N1[C@H](CO)[C@@H](c2ccccc2)[C@@H]1CNC(=O)CN(C)C,-25.2%
2,CCCNC(=O)Nc1ccc2c(c1)C(=O)N(C)[C@H]1CC[C@H](CC(=O)NC3CCC3)O[C@H]1CO2,130%
3,CCCNC(=O)N1[C@H](CO)[C@@H](c2ccccc2)[C@H]1CNC(=O)c1ccccc1,70.2%
4,CN1C(=O)c2cc(NC(=O)c3cccc(F)c3)ccc2OC[C@H]2O[C@@H](CC(=O)O)CC[C@H]21,90%
5,CCCNC(=O)N1[C@H](CO)[C@H](c2ccc(-c3ccccc3)cc2)[C@@H]1CNC(C)=O,26.7%
6,CC(C)NC(=O)Nc1ccc2c(c1)C(=O)N(C)[C@@H]1CC[C@@H](CC(=O)NCC(F)(F)F)O[C@@H]1CO2,38.3%
7,COCC(=O)N(C[C@@H]1N[C@H](CO)[C@H]1c1ccc(C2=CCCC2)cc1)C(C)C,119%
8,CCNC(=O)C[C@H]1CC[C@@H]2[C@@H](COc3ccc(NC(=O)Nc4cccc(Cl)c4)cc3C(=O)N2C)O1,35.3% [at 23.5 µM]
9,C[C@@H]1CN([C@H](C)CO)C(=O)c2cccc(NC(=O)c3ccc(-c4nccs4)cc3)c2O[C@H]1CN(C)S(=O)(=O)c1ccc(F)cc1,-1.02% [at 23.5 µM]
10,CN1C(=O)c2cc(NC(=O)Cc3ccccc3)ccc2OC[C@H]2O[C@@H](CC(=O)NC3CCC3)CC[C@H]21,49.9%
11,CCC(=O)N1[C@H](CO)[C@@H](c2ccccc2)[C@H]1CN(C(C)C)S(C)(=O)=O,192%
12,O=C(Nc1ccc(F)cc1)N1C[C@@H]2[C@H](c3ccccc31)[C@H](CO)N2C(=O)Cc1ccccc1,39.6% [at 23.5 µM]
13,COC(=O)C[C@H]1CC[C@@H]2[C@@H](COc3ccc(NC(=O)c4cnccn4)cc3C(=O)N2C)O1,116%
14,CN1C(=O)c2cc(NC(=O)c3cccs3)ccc2OC[C@@H]2O[C@H](CC(=O)NCC(F)(F)F)CC[C@H]21,20.5%
15,CN1C(=O)c2cc(NC(=O)c3ccc4c(c3)OCO4)ccc2OC[C@H]2O[C@@H](CC(=O)O)CC[C@@H]21,128%
16,CNC(=O)C[C@H]1CC[C@H]2[C@H](COc3ccc(NC(=O)c4cccc(F)c4)cc3C(=O)N2C)O1,80%
17,CCS(=O)(=O)Nc1ccc2c(c1)C(=O)N(C)[C@@H]1CC[C@@H](CC(=O)NCCCN3CCOCC3)O[C@H]1CO2,143%
18,C[C@@H]1CN([C@H](C)CO)S(=O)(=O)c2ccc(-c3ccccc3)cc2O[C@@H]1CN(C)C(=O)c1ccc2c(c1)OCO2,33.4%
19,Cc1ccc(NCC(=O)c2ccccc2)cc1Cl,23.8%
20,CNC[C@@H]1Oc2cc(C#Cc3cccc(OC)c3)ccc2S(=O)(=O)N([C@@H](C)CO)C[C@@H]1C,-74.1%
21,CN1C(=O)c2cc(NC(=O)c3cccc(F)c3)ccc2OC[C@H]2O[C@H](CC(=O)N3CCc4ccccc4C3)CC[C@@H]21,7.53% [at 23.5 µM]
22,O=C(c1cccnc1)N1C[C@H]2[C@@H](c3ccccc31)[C@H](CO)N2C(=O)C1CCCC1,94.1% [at 23.5 µM]
23,COc1ccc(S(=O)(=O)Nc2cc(C)cc(C)n2)c2ccccc12,17.9%
24,Cc1ccc(-n2ncc(C(=O)Nc3cc(Cl)ccc3C)c2C2CCNCC2)cc1C,-26%
25,CCC(=O)N1C[C@H]2[C@@H](c3ccccc31)[C@H](CO)N2Cc1cc(F)ccc1F,39.1%
